Measured values taken from PubChem BioAssay (NCATS).
Inconclusive results are not listed. Activity calls are given as the source filed them. Unless noted, calls come from the whole dose curve.

Tests used:
[1] = qHTS for Inhibitors of the Functional Ribonucleoprotein Complex (vRNP) of Lassa (LASV) Arenavirus: LASV Primary Screen - GLuc reporter signal (AID 1347082; calls by dose curve; tested in HEK293 reporter line; note: nearly all actives have a fitted effect of over 60% in size)
[2] = qHTS for Inhibitors of the Functional Ribonucleoprotein Complex (vRNP) of Lassa (LASV) Arenavirus: Viability assay - alamar blue signal for LASV Primary Screen (AID 1347083; calls by dose curve; tested in HEK293 reporter line; note: nearly all actives have a fitted effect of over 80% in size)
[3] = qHTS for Inhibitors of the Functional Ribonucleoprotein Complex (vRNP) of Lymphocytic Choriomeningitis Arenaviruses (LCMV): Viability assay - alamar blue signal for LCMV Primary Screen (AID 1347085; calls by dose curve; tested in HEK293 reporter line; note: nearly all actives have a fitted effect of over 80% in size)
[4] = molecular target: Nucleoprotein (Lymphocytic choriomeningitis virus (strain Armstrong)) (UniProt P09992); test: qHTS for Inhibitors of the Functional Ribonucleoprotein Complex (vRNP) of Lymphocytic Choriomeningitis Arenaviruses (LCMV): LCMV Primary Screen - GLuc reporter signal (AID 1347086); note: nearly all actives have a fitted effect of over 70% in size

Measured: Potency
Note: series mostly up to about 57 µM.

Sequence of Nucleoprotein (Lymphocytic choriomeningitis virus (strain Armstrong)) (P09992 whole entry, looked up): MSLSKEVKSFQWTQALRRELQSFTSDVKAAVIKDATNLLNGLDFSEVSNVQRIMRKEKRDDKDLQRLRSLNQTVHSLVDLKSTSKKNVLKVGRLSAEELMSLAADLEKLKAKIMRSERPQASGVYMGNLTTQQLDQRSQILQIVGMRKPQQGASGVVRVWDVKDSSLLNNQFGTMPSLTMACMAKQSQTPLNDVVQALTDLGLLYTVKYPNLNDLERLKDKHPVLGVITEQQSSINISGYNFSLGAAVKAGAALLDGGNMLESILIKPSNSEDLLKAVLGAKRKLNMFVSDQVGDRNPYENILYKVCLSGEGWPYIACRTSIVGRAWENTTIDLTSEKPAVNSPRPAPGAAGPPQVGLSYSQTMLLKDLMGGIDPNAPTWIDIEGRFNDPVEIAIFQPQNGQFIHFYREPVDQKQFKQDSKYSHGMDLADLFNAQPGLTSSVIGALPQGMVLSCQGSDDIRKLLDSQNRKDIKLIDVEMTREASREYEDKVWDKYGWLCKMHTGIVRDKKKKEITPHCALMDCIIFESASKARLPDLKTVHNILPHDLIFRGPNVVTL

CO[C@@H]1[C@@H](O[C@@H]2O[C@H](C)[C@@H](O[C@H]3C[C@@](C)(O)[C@@H](O)[C@H](C)O3)[C@H](N(C)C)[C@H]2O)[C@@H](CC=O)C[C@@H](C)[C@@H](O[C@@H]2CC[C@H](N(C)C)[C@@H](C)O2)/C=C/C=C/C[C@@H](C)OC(=O)C[C@H]1OC(C)=O
inactive: all assays above

NNc1nnc(NN)c2ccccc12
inactive: all assays above

O=C1Nc2cc(Cl)ccc2Oc2ccccc21
inactive: all assays above

N[C@@H](Cc1c[nH]c2ccc(O)cc12)C(=O)O
inactive: all assays above

CN1CCN(c2cc3c(nn2)Oc2ccccc2N3C)CC1
inactive: all assays above

COc1ccc2nc(NC(=O)Nc3ccccc3)sc2c1
inactive: all assays above

C[N+](C)(C)CCCCCCCCCC[N+](C)(C)C
inactive: all assays above

CC(=O)Nc1ccc(OCCOCCOc2ccc(NC(C)=O)cc2)cc1
inactive: all assays above

O=C(CN1CCN(Cc2ccc3c(c2)OCO3)CC1)N1c2ccccc2Sc2ccccc21
inactive: all assays above

CCCCNc1ccc(C(=O)OCCN(CC)CC)cc1
inactive: all assays above

NS(=O)(=O)c1cc2c(cc1Cl)NC(C1CC3C=CC1C3)NS2(=O)=O (stereo not given)
inactive: all assays above

CCc1nnc(NS(=O)(=O)c2ccc(N)cc2)s1
inactive: all assays above

CC(=O)/C=C/C=C1/C2CCC(C2)C1(C)C (stereo not given)
inactive: all assays above

CSc1ccc(C(=O)c2[nH]c(=O)[nH]c2C)cc1
inactive: all assays above

CCN(CC)CCOC(=O)C1(c2ccccc2)CCCC1
inactive: all assays above

CNc1c2c(nn1C)CCCC2
inactive: all assays above

CCCNC(C)(C)COC(=O)c1ccccc1
inactive: all assays above

O=C1c2ccccc2C(=O)C1c1ccc(Br)cc1
inactive: all assays above

NC(=O)NNc1ccccc1
inactive: all assays above

CC(C)Cc1ccc(C(C)C(=O)OCc2ccccn2)cc1 (stereo not given)
inactive: all assays above

C=Cc1c(C)c2cc3[nH]c(cc4nc(cc5nc(cc1[nH]2)C(C)=C5CCC(=O)O)C(CCC(=O)O)=C4C)c(C)c3C=C
inactive: all assays above

O=c1[nH]c2ccccc2c(=O)n1CCCl
inactive: all assays above

CN(C)CCOC(c1ccccc1)c1ccc(Br)cc1 (stereo not given)
inactive: all assays above

COc1ccc2c(c1)c(CC(=O)OCC(=O)O)c(C)n2C(=O)c1ccc(Cl)cc1
inactive: all assays above

O=C1Cc2cc(Cl)ccc2N1
inactive: all assays above

CC1(C)CCC(C)(C)c2cc(NC(=O)c3ccc(C(=O)O)cc3)ccc21
inactive: all assays above

Nc1c(CC(=O)O)cccc1C(=O)c1ccc(Br)cc1
inactive: all assays above

O=C(NCCc1c[nH]c2ccccc12)c1cccnc1
inactive: all assays above

c1ccc([C@H]2CN3CCSC3=N2)cc1
inactive: all assays above

CN1CCCN=C1/C=C/c1cccs1
inactive: all assays above

CNC[C@H](O)c1ccc(O)c(O)c1
inactive: all assays above

C#Cc1ccc(-c2ccccc2F)cc1
inactive: all assays above

Clc1ccc(Cn2c(CN3CCCC3)nc3ccccc32)cc1
inactive: all assays above

Cc1cccc(C)c1NC(=O)C(C)N (stereo not given)
inactive: all assays above

CCOC(=O)c1cc(=O)c2c(OCC(COc3cccc4oc(C(=O)OCC)cc(=O)c34)OC(=O)[C@@H](N)CCCCN)cccc2o1
inactive: all assays above

C[C@H]1C[C@H]2[C@@H]3CCC4=CC(=O)C=C[C@]4(C)[C@H]3C(=O)C[C@]2(C)[C@@]1(O)C(=O)CO
inactive: all assays above

O=C(O)c1cn(-c2ccc(F)cc2)c2cc(N3CCNCC3)c(F)cc2c1=O
inactive: all assays above

COc1cc(C(=O)NCCCCCC(=O)O)cc(OC)c1OC
inactive: all assays above

Cn1cc(C(=O)[C@@H]2CCc3nc[nH]c3C2)c2ccccc21
inactive: all assays above

CCCCc1cc2ccccc2c(OCCN(C)C)n1
inactive: all assays above

Nc1ccc(C(=O)N2CC3CC(CN(Cc4ccccc4)C3)C2)cc1
inactive: all assays above

NC(=O)CC[C@@H](N)C(=O)O
inactive: all assays above

CCOCC(O)COc1ccc(NC(=O)CC[S+](C)C)cc1 (stereo not given)
inactive: all assays above

Nc1ccncc1N
inactive: all assays above

CC[C@H](c1ccc(O)cc1)[C@@H](CC)c1ccc(O)cc1
inactive: all assays above

CC1(C)[C@@H]2CC[C@@]1(C)C(=O)C2
inactive: all assays above

c1ccc(OCc2ccc(CCCN3CCOCC3)cc2)cc1
inactive: all assays above

Cc1c(N(C)C)c(=O)n(-c2ccccc2)n1C
inactive: all assays above

CCC1Nc2cc(Cl)c(S(N)(=O)=O)cc2S(=O)(=O)N1 (stereo not given)
inactive: all assays above

CN(C(=O)CN(CCO)CC(=O)N(C)C(C)(C)Cc1ccccc1)C(C)(C)Cc1ccccc1
inactive: all assays above

CCN(CC)CC(=O)Nc1c(C)cccc1C(=O)OC
inactive: all assays above

C[C@H]1NCc2cc(-c3ccc4c(=O)c(C(=O)O)cn(C5CC5)c4c3OC(F)F)ccc21
inactive: all assays above

CCCCNc1ccc(C(=O)OCCN(C)C)cc1
inactive: all assays above

Oc1cccc2[nH]ccc12
inactive: all assays above

CC(=O)O[C@]1(C(C)=O)CC[C@H]2[C@@H]3C=C(Cl)C4=CC(=O)CC[C@]4(C)[C@H]3CC[C@@]21C
inactive: all assays above

CN1Cc2c(N)cccc2C(c2ccccc2)C1 (stereo not given)
inactive: all assays above

COc1ccc2c(c1)C(=O)N(CCc1ccc(S(=O)(=O)NC(=O)NC3CCCCC3)cc1)C(=O)C2(C)C
inactive: all assays above

N[C@@H](CSCCCO)C(=O)O
inactive: all assays above

O=C1OC(OC(=O)c2cccnc2Nc2cccc(C(F)(F)F)c2)c2ccccc21 (stereo not given)
inactive: all assays above

CC(C(O)c1ccc(O)cc1)N1CCC(Cc2ccccc2)CC1 (stereo not given)
inactive: all assays above
